Data reported in PubChem BioAssay (Tox21).
Records with an inconclusive call do not appear. Active and inactive are the calls of the source. Unless noted, the call rests on the fitted dose curve; in most records, active means well fitted curve in the direction sought with a large enough effect in the repeat runs; inconclusive means weak or mixed curves; inactive means no such curve, though single readings can be large; an effect the other way counts as inactive or inconclusive.

How the values were obtained:
[1] = qHTS assay to identify small molecule antagonists of the estrogen related receptor (ERR) signaling pathway - cell viability counter screen (AID 1224818);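 further: viability measured after 17.5 h of compound exposure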
Procedure, shortened: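 After a 6 h pre-incubation, ERR cells were dosed by pin tool with compounds, positive/negative controls or DMSO alone. Following 17.5 h at 37 C and 30 min with CellTiter-Fluor, fluorescence was recorded.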

[2] = qHTS assay to identify small molecule antagonists of the estrogen related receptor (ERR) signaling pathway (AID 1224819; further: nearly all actives have a fitted effect of over 50% in size)
Procedure, shortened: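 Luminescence readout (One-Glo, 30 min, RT) of ERR cell line after 18 h compound exposure at 37 C; cells seeded 2,000/well, pre-incubated 6 h, compounds pinned from DMSO stocks.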

[3] = qHTS assay to identify small molecule agonists of the estrogen related receptor (ERR) signaling pathway (AID 1224820)
Procedure, shortened: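 ERR reporter cell line (from NTP), 2,000 cells/well, incubated 6 h before compound addition, then 18 h at 37 C. Luminescence measured 30 min after One-Glo reagent at room temperature.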

[4] = tested on: estrogen-related receptor alpha (ERRalpha) with PGC-1alpha coactivator, human; test: qHTS assay to identify small molecule antagonists of the estrogen related receptor signaling pathway with the pleiotropic PPARgamma coactivator (PGC) (AID 1224821; calls by dose curve; further: nearly all actives have a fitted effect of over 50% in size)
Procedure, shortened: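 PGC/ERR reporter cell line, plated 6 h before compound addition, then exposed 18 h at 37 °C. Luciferase activity read by luminescence 30 min after One-Glo addition; decrease indicates antagonism.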

[5] = qHTS assay to identify small molecule antagonists of the estrogen related receptor signaling pathway with the pleiotropic PPARgamma coactivator (PGC) cell viability counter screen (AID 1224822;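 further: viability read after 17.5 h compound exposure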)
Procedure, shortened: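 PGC/ERR cells were plated at 2,000 per well and allowed 6 h to settle before compound addition. Following 17.5 h at 37 C, CellTiter-Fluor reagent was added and fluorescence was read 30 min later.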

[6] = qHTS assay to identify small molecule agonists of the estrogen related receptor signaling pathway with the pleiotropic PPARgamma coactivator (PGC) (AID 1224823)
Procedure, shortened: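 PGC/ERR reporter cells seeded 6 h, then exposed to compounds (23 nL in DMSO) for 18 h at 37 C. One-Glo luciferase luminescence read after 30 min at room temperature.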

Measured: Potency
Potency means the concentration at half of the fitted maximal effect.

O=[N+]([O-])c1ccc(CSc2ncnc3c2ncn3[C@@H]2O[C@H](CO)C(O)[C@H]2O)cc1 (some centres not stated)
inactive: all assays above

Oc1ccc(C2CNCc3sccc32)cc1O (configuration not stated)
inactive: all assays above

CC1CCN=C(N)S1 (configuration not stated)
inactive: all assays above

NC1(C(=O)O)CCCCC1
inactive: all assays above

COCc1nc2c([nH]1)c(=O)n(C)c(=O)n2CC(C)C
inactive: all assays above

CCOC(=O)[C@H](CCc1ccccc1)N[C@@H](C)C(=O)N1[C@H](C(=O)O)C[C@H]2CCCC[C@@H]21
inactive: all assays above

[N-]=[N+]=Nc1ccc(C(=O)CSC[C@H](NC(=O)CC[C@H](N)C(=O)O)C(=O)NCC(=O)O)cc1
active: [2] 0.552 µM
inactive: all other assays above

CN=C(N)NCCC[C@H](N)C(=O)O
inactive: all assays above

O=c1cc(-c2ccccc2)[nH]c2nc(Cl)ccc12
inactive: all assays above

NC(C(=O)N[C@@H]1C(=O)N2C(C(=O)O)=C(Cl)CS[C@H]12)c1ccccc1 (some centres not stated)
inactive: all assays above

C[N+](C)(C)CCOP(=O)(O)OP(=O)([O-])OC[C@H]1O[C@@H](n2ccc(N)nc2=O)[C@H](O)C1O (some centres not stated)
inactive: all assays above

Oc1ccc(Cn2cc[nH]c2=S)cc1
inactive: all assays above

CC(=O)NC[C@H]1CN(c2ccc(N3CCOCC3)c(F)c2)C(=O)O1
inactive: all assays above

O=C(O)Cc1ccc(O)c(O)c1
inactive: all assays above

COc1ccc2c(c1)c(CC(=O)O)c(C)n2Cc1ccc(Cl)cc1
inactive: all assays above

O=Nc1c(-c2c(O)[nH]c3cc(Br)ccc23)[nH]c2ccccc12
active: [1] 16.2 µM | [3] 1.68 µM | [5] 11.4 µM | [6] 1.14 µM
inactive: [2] | [4]

CCCCCCCCc1ccc(-c2ccc(C(=O)O)cc2)cc1
inactive: all assays above

Clc1nccc2c1ccc1ccccc12
inactive: all assays above

CC[N+](CC)(CC)CC(=O)Nc1c(C)cccc1C
inactive: all assays above

Nc1ccc(N2C(=O)c3ccccc3C2=O)c(Cl)c1
inactive: all assays above

N[C@@H](Cc1ccc(O)c(O)c1)C(=O)O
inactive: all assays above

O=c1[nH]c(=O)c2nc3ccccc3nc2[nH]1
inactive: all assays above

COc1cc2c(CCNC(C)=O)c[nH]c2cc1Cl
inactive: all assays above

O=c1[nH]c2ccccc2c2ccccc12
inactive: all assays above

O=C(/C=C/c1ccc(O)cc1)c1ccc(O)cc1O
inactive: all assays above

O=C(O)CNC(=O)C(CS)Cc1ccccc1 (configuration not stated)
inactive: all assays above

CC(=O)NCCc1c[nH]c2ccc(O)cc12
inactive: all assays above

O=C1CCC(c2ccc(-n3ccnc3)cc2)=NN1
inactive: all assays above

CN(CCCOc1ccc(Cc2ccccc2)cc1)CCC(=O)O
inactive: all assays above

Cc1cccc(C(=O)NCN2CCN(c3ccccc3C#N)CC2)c1
inactive: all assays above

CCN(CC)CCCCNc1ncc2cc(-c3c(Cl)cccc3Cl)c(NC(=O)NC(C)(C)C)nc2n1
active: [1] 22 µM | [2] 2.37 µM | [5] 13.3 µM
inactive: [3] | [4] | [6]

O=C(O)C1=CCCN(CCON=C(c2ccccc2)c2ccccc2)C1
inactive: all assays above

O=C(O)[C@H]1NCCC[C@H]1C(=O)O
inactive: all assays above

OCC1O[C@H](O)C(Cl)C(O)C1O (some centres not stated)
inactive: all assays above

CC1CCN(CC[C@H]2CCCN2S(=O)(=O)c2cccc(O)c2)CC1
inactive: all assays above

COC(=O)[C@H]1[C@H]2C[C@H]3c4[nH]c5ccccc5c4CCN3C[C@H]2CC[C@@H]1O
inactive: all assays above

N[C@H]1CONC1=O
inactive: all assays above

Brc1cc2c(cc1[C@H]1Nc3ccccc3[C@H]3C=CC[C@H]31)OCO2
inactive: all assays above

C=CCNc1ncnc2ccc(Br)cc12
active: [2] 9.44 µM | [4] 10.2 µM
inactive: all other assays above

NC1CCN(O)C1=O (configuration not stated)
inactive: all assays above

NC1C=CC=C(C(=O)O)C1 (configuration not stated)
inactive: all assays above

OC[C@H]1O[C@H](n2cnc3c(N[C@H]4CCC[C@@H]4O)ncnc32)[C@H](O)[C@@H]1O
active: [6] 9.08 µM
inactive: all other assays above

CCCCCCCCCC[Si](C)(C)CCC(=O)NC(Cc1ccc(C)cc1)c1ccccc1 (configuration not stated)
inactive: all assays above

C[N+](C)(C)CC=O
inactive: all assays above

CCCC(CCC)C(=O)OC1CC2CCC(C1)[N+]2(C)C (configuration not stated)
inactive: all assays above

O=C1NC(=O)/C(=C/c2ccc(-c3ccc(F)cc3O)o2)S1
inactive: all assays above

Cc1ccc2c(c1)C(N1CCN(C)CC1)=Nc1cccnc1N2
inactive: all assays above

CC(=O)/C(C)=N/O
inactive: all assays above

O=C(O)c1cc(=O)cc(C(=O)O)[nH]1
inactive: all assays above

Cc1nc2c(OCc3ccccc3)cccn2c1CC#N
inactive: all assays above

NCC1OC(OC2C(O)[C@@H](OC3C(O)C(N)CC(N)C3OC3OC(CO)C(O)C(O)C3N)O[C@@H]2CO)C(N)C(O)C1O (some centres not stated)
inactive: all assays above

NCCC1CCCC(CCN)N1 (configuration not stated)
inactive: all assays above

Nc1nc2c(nc(Br)n2C2OC3COP(=O)(O)O[C@@H]3C2O)c(=O)[nH]1 (some centres not stated)
inactive: all assays above

NC1(C(=O)O)CC1
inactive: all assays above

O=c1[nH]c2cc([N+](=O)[O-])c([N+](=O)[O-])cc2[nH]c1=O
inactive: all assays above

Cc1nc2n(c(=O)c1CCN1CCC(c3noc4cc(F)ccc34)CC1)CCCC2O (configuration not stated)
inactive: all assays above

NC/C=C\C(=O)O
inactive: all assays above

Nc1ccc(CCNc2ncnc3c2ncn3C2OC(CO)C(O)C2O)cc1 (configuration not stated)
active: [6] 12.3 µM
inactive: all other assays above

CC(O)C(O)[C@H]1CNc2nc(N)[nH]c(=O)c2N1 (some centres not stated)
inactive: all assays above

COc1ccc2c(c1)c(CC(=O)O)c(C)n2C(=O)c1ccccc1
inactive: all assays above

N#CC(=C(\N)Sc1ccccc1N)/C(C#N)=C(/N)Sc1ccccc1N
active: [2] 10.2 µM | [4] 9.81 µM
inactive: all other assays above

Nc1nc2[nH]c(=O)cnc2c(=O)[nH]1
inactive: all assays above
